# Measurements taken from article PMC7862700, “An all-to-all approach to the identification of sequence-specific readers for epigenetic DNA modifications on cytosine”.
# Columns and labels:
# Test in all cases: DAPPL (digital affinity profiling via proximity ligation, sequencing); 10 mM Tris-HCl pH 7.5, 50 mM NaCl, 1 mM DTT, 4% glycerol, room temperature, 30 min; GST-TFs on glutathione beads, 16-mer random dsDNA library, 0.1% formaldehyde crosslink after washing; high values mean tight binding
# [1] = target: T1, FLI1 (Homo sapiens, UniProt Q01543 1-452); conditions: protein: recombinant; tags: N-terminal GST; dsDNA, one strand shown
# T1 sequence: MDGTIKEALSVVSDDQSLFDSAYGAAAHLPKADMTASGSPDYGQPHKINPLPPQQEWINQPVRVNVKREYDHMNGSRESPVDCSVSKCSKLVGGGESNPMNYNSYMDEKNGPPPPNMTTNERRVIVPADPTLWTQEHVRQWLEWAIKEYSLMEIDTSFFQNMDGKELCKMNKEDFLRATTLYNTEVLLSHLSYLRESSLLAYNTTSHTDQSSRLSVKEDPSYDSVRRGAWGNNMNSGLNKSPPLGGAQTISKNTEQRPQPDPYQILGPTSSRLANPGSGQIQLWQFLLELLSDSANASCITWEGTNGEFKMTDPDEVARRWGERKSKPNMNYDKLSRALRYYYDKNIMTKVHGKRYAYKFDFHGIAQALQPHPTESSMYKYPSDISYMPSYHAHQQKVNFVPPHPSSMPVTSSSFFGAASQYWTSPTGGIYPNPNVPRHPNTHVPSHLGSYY
# Procedure, shortened: (§1)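 Binding signal is given per hexamer as its read frequency for a factor divided by its frequency in the tag-only sample. GST-fused human transcription factors were expressed in yeast, captured on glutathione beads, barcoded with DNA and pooled with that sample, then incubated with 200 nmole of a 16-mer random double-stranded DNA library in Tris/NaCl/DTT/glycerol buffer for 30 min at room temperature. The pools were then washed, crosslinked, proximity-ligated, amplified by PCR and sequenced on an Illumina NextSeq500.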
# [2] = target: T2, ELK1 (Homo sapiens, UniProt P19419 1-428); conditions: protein: recombinant; tags: N-terminal GST; dsDNA, one strand shown
# T2 sequence: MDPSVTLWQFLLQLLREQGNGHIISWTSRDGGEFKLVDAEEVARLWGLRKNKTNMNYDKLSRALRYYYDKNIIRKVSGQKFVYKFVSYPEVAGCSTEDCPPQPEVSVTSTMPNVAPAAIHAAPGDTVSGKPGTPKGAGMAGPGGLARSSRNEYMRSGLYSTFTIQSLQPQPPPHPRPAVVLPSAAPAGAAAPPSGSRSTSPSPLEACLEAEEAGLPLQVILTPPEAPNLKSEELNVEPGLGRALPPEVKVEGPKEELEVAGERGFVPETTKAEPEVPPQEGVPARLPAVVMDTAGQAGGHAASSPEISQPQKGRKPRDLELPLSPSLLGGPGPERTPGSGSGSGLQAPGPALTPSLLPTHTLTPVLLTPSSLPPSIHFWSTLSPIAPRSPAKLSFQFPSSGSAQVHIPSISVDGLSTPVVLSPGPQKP
# Procedure, shortened: as §1
# [3] = target: T3, GABPA (Homo sapiens, UniProt Q06546 1-454); conditions: protein: recombinant; tags: N-terminal GST; dsDNA, one strand shown
# T3 sequence: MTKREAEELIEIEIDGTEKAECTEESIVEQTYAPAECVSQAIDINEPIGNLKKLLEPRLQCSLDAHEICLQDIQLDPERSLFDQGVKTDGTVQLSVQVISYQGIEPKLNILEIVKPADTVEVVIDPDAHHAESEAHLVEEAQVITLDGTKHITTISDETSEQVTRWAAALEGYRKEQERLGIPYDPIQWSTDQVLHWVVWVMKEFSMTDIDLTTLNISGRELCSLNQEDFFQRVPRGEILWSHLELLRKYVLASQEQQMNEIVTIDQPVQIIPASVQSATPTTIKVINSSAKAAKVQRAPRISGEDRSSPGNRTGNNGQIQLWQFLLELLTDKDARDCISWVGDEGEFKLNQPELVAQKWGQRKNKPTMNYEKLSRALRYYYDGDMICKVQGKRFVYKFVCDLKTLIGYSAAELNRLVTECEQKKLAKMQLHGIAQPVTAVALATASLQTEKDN
# Procedure, shortened: as §1
# [4] = target: T4, ERG (Homo sapiens, UniProt P11308 1-479); conditions: protein: recombinant; tags: N-terminal GST; dsDNA, one strand shown
# T4 sequence: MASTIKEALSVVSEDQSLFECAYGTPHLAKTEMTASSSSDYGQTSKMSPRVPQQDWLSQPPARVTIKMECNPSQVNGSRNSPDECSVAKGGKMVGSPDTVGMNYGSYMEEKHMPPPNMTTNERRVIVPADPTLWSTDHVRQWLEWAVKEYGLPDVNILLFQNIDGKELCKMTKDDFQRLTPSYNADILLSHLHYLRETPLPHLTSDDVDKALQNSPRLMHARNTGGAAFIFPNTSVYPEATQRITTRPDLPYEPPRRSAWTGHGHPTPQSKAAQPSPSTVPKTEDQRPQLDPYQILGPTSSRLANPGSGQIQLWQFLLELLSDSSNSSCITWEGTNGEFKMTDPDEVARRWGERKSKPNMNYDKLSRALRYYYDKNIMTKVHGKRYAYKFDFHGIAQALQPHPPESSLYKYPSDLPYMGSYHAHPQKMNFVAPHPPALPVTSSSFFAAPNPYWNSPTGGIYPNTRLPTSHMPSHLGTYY
# Procedure, shortened: as §1
# [5] = target: ELF1 (Homo sapiens, UniProt P32519 1-619); conditions: protein: recombinant; tags: N-terminal GST; dsDNA, one strand shown
# Chain of ELF1 (P32519 whole entry): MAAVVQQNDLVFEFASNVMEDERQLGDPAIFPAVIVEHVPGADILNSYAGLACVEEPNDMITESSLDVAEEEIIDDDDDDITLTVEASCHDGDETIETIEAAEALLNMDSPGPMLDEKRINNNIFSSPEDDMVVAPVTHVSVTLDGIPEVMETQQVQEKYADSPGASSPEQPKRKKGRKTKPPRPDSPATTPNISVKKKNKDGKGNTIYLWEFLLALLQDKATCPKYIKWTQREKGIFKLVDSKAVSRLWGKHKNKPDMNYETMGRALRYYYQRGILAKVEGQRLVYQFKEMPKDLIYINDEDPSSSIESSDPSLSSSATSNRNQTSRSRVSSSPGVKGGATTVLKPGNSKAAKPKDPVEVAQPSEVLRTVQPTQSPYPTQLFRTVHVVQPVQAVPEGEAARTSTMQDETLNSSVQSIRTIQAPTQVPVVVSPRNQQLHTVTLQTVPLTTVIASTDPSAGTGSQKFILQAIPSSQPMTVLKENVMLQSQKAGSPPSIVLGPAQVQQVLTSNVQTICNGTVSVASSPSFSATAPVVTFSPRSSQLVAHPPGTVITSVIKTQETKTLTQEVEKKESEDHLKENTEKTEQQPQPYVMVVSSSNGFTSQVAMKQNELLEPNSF
# Procedure, shortened: as §1
# [6] = target: T5, EHF (Homo sapiens, UniProt Q9NZC4 1-300); conditions: protein: recombinant; tags: N-terminal GST; dsDNA, one strand shown
# T5 sequence: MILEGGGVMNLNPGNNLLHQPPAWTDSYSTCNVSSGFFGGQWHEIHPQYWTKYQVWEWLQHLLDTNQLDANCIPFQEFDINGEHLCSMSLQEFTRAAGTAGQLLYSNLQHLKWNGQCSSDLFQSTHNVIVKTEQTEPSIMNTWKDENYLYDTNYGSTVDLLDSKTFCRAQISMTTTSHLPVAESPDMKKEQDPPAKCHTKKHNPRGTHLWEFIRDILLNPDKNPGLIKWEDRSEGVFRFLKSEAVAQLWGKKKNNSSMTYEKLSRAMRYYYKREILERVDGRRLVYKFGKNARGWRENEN
# Procedure, shortened: as §1
# [7] = target: SPIB (Homo sapiens, UniProt Q01892 1-262); conditions: protein: recombinant; tags: N-terminal GST; dsDNA, one strand shown
# Chain of SPIB (Q01892 whole entry): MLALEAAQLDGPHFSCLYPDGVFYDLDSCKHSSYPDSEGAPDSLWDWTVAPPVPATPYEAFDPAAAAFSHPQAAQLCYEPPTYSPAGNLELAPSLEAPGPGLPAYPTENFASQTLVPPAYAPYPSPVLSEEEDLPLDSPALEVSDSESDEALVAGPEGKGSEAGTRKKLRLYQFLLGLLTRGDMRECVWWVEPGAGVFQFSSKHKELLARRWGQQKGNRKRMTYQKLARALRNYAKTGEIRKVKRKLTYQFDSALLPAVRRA
# Procedure, shortened: as §1
# [8] = target: T6, ELK3 (Homo sapiens, UniProt P41970 1-407); conditions: protein: recombinant; tags: N-terminal GST; dsDNA, one strand shown
# T6 sequence: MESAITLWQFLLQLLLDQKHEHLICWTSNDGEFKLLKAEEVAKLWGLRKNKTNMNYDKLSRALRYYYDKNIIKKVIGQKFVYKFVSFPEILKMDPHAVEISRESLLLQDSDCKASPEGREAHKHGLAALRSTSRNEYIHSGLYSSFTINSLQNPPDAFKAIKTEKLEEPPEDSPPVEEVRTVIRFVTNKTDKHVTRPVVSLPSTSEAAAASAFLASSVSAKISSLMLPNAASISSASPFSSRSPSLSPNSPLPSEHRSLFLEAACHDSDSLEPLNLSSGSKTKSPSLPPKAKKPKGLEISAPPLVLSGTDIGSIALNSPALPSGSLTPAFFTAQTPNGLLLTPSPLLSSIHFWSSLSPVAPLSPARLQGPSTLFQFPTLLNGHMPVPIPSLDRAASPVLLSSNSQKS
# Procedure, shortened: as §1
# [9] = target: T7, FEV (Homo sapiens, UniProt Q99581 1-238); conditions: protein: recombinant; tags: N-terminal GST; dsDNA, one strand shown
# T7 sequence: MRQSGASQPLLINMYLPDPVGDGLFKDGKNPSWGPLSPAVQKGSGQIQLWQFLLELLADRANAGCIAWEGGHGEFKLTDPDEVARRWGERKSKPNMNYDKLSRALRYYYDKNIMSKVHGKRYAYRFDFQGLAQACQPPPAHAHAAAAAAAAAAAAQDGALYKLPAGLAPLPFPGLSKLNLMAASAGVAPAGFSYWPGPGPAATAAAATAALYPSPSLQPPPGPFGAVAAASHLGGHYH
# Procedure, shortened: as §1
# [10] = target: ETV5 (Homo sapiens, UniProt P41161 1-510); conditions: protein: recombinant; tags: N-terminal GST; dsDNA, one strand shown
# Chain of ETV5 (P41161 whole entry): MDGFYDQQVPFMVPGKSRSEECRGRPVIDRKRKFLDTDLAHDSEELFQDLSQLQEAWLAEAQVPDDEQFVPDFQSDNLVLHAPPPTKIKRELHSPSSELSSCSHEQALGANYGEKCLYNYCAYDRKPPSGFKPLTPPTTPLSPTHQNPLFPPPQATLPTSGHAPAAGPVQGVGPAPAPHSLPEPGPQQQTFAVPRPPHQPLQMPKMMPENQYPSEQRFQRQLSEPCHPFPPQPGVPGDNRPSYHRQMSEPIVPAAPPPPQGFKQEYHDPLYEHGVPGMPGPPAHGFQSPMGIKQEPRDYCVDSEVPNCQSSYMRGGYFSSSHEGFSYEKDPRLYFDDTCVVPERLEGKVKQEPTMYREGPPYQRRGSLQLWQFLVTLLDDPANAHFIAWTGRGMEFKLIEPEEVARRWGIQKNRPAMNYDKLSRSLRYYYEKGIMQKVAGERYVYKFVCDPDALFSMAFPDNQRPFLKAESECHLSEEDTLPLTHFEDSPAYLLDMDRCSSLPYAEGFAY
# Procedure, shortened: as §1
# [11] = target: HSF1 (Homo sapiens, UniProt Q00613 1-529); conditions: protein: recombinant; tags: N-terminal GST; chain copies: 3; dsDNA, one strand shown
# Chain of HSF1 (Q00613 whole entry): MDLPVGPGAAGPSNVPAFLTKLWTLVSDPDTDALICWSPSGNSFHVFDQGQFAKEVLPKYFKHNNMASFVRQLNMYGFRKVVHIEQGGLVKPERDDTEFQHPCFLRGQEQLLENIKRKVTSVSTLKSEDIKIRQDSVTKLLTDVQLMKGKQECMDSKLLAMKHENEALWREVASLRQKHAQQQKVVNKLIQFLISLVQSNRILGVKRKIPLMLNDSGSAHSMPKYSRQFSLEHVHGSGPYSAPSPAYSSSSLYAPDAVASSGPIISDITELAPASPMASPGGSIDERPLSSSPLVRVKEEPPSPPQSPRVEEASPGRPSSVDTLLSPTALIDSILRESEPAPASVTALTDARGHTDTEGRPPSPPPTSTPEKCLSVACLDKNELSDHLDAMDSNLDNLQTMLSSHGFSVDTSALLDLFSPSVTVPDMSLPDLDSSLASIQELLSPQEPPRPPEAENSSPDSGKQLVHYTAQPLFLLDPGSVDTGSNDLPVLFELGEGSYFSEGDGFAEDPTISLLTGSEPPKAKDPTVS
# Procedure, shortened: as §1
# [12] = target: T8, SPIC (Homo sapiens, UniProt Q8N5J4 1-248); conditions: protein: recombinant; tags: N-terminal GST; dsDNA, one strand shown
# T8 sequence: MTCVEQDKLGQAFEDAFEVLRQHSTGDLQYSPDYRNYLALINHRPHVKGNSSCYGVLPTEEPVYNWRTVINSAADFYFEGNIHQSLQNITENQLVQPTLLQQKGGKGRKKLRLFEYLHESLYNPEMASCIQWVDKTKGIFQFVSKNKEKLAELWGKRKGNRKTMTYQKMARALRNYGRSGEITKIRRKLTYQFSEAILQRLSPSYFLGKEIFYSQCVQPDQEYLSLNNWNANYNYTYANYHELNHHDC
# Procedure, shortened: as §1
# [13] = target: ELF4 (Homo sapiens, UniProt Q99607 1-663); conditions: protein: recombinant; tags: N-terminal GST; dsDNA, one strand shown
# Chain of ELF4 (Q99607 whole entry): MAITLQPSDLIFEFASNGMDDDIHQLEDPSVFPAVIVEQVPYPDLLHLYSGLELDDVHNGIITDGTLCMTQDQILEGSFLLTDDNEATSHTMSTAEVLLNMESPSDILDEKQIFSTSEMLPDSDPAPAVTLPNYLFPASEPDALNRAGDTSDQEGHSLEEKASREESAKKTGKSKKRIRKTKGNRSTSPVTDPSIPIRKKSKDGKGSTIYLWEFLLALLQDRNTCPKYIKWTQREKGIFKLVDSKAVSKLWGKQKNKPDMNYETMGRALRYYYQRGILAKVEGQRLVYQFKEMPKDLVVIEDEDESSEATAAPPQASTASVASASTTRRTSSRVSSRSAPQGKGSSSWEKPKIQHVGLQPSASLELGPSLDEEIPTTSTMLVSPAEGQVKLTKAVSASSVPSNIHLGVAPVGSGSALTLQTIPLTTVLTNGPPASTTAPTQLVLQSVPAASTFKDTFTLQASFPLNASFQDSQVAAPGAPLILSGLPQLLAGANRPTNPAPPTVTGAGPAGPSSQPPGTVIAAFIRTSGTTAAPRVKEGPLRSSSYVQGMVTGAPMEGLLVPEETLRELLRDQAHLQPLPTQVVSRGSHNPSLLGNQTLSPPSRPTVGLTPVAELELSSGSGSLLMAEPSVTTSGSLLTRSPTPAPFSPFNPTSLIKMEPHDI
# Procedure, shortened: as §1
# [14] = target: T9, ETV2 (Homo sapiens, UniProt O00321 1-342); conditions: protein: recombinant; tags: N-terminal GST; dsDNA, one strand shown
# T9 sequence: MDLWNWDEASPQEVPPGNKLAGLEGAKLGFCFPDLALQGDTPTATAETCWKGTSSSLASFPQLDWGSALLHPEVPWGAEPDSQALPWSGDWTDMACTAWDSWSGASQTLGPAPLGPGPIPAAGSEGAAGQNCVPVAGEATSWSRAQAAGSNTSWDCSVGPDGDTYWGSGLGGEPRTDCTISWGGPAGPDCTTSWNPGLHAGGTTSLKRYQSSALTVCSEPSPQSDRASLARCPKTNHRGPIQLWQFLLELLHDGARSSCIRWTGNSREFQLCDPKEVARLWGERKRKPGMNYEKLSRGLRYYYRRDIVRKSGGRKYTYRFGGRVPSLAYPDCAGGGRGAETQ
# Procedure, shortened: as §1
# [15] = target: CRX (Homo sapiens, UniProt O43186 1-299); conditions: protein: recombinant; tags: N-terminal GST; dsDNA, one strand shown
# Chain of CRX (O43186 whole entry): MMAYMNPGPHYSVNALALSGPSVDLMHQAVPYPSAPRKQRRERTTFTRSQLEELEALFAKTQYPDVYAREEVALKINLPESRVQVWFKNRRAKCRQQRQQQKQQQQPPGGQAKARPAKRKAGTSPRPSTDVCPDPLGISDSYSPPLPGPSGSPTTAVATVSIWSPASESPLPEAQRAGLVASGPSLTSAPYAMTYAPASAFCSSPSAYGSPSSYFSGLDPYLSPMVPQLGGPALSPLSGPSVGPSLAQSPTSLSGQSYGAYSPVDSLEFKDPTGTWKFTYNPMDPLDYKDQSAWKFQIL
# Procedure, shortened: as §1
# [16] = target: ETV1 (Homo sapiens, UniProt P50549 1-477); conditions: protein: recombinant; tags: N-terminal GST; dsDNA, one strand shown
# Chain of ETV1 (P50549 whole entry): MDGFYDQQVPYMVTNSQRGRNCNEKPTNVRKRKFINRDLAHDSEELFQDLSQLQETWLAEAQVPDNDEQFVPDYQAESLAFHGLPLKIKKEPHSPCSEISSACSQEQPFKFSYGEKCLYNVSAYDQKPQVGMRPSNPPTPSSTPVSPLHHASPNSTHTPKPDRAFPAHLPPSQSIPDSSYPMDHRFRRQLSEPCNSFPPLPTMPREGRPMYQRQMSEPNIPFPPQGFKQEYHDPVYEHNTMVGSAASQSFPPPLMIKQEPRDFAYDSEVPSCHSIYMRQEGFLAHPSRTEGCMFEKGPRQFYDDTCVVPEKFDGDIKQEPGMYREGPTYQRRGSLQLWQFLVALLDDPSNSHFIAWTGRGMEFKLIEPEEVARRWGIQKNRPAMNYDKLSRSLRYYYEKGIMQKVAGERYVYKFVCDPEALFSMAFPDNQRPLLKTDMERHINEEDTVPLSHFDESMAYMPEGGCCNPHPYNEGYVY
# Procedure, shortened: as §1
sequence,measurement,setting,value
ATACCA,binding signal,[1],"1.02 fold enrichment (6-mer frequency, TF over GST control)"
same,binding signal,[2],"1.07 fold enrichment (6-mer frequency, TF over GST control)"
same,binding signal,[3],"1.02 fold enrichment (6-mer frequency, TF over GST control)"
same,binding signal,[4],"1.01 fold enrichment (6-mer frequency, TF over GST control)"
same,binding signal,[5],"1.06 fold enrichment (6-mer frequency, TF over GST control)"
same,binding signal,[6],"1.08 fold enrichment (6-mer frequency, TF over GST control)"
same,binding signal,[7],"1.01 fold enrichment (6-mer frequency, TF over GST control)"
same,binding signal,[8],"1.06 fold enrichment (6-mer frequency, TF over GST control)"
same,binding signal,[9],"1.08 fold enrichment (6-mer frequency, TF over GST control)"
same,binding signal,[10],"1.01 fold enrichment (6-mer frequency, TF over GST control)"
same,binding signal,[11],"1.03 fold enrichment (6-mer frequency, TF over GST control)"
same,binding signal,[12],"1.03 fold enrichment (6-mer frequency, TF over GST control)"
same,binding signal,[13],"1.09 fold enrichment (6-mer frequency, TF over GST control)"
same,binding signal,[14],"1.08 fold enrichment (6-mer frequency, TF over GST control)"
same,binding signal,[15],"1.04 fold enrichment (6-mer frequency, TF over GST control)"
same,binding signal,[16],"1.05 fold enrichment (6-mer frequency, TF over GST control)"
